# Measured values: publication PMC11006913
# Residue numbers refer to the chain shown, from its start.
# What was measured:
# Test in all cases: PBM; 200 nM protein, PBS
# Conditions in all cases: dsDNA, one strand shown
# CRX [1] = molecular target: CRX (Homo sapiens, UniProt O43186 26-111)
# VENTX [2] = molecular target: T1, VENTX (Homo sapiens, UniProt O95231 78-163, R121Q)
# T1 sequence: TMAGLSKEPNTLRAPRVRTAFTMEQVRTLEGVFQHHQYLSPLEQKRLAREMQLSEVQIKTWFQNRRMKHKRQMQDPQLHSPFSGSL
# VENTX [3] = molecular target: T2, VENTX (Homo sapiens, UniProt O95231 78-163)
# T2 sequence: T1 sequence with Q44R
# VENTX [4] = molecular target: T3, VENTX (Homo sapiens, UniProt O95231 78-163, Y115F)
# T3 sequence: T1 sequence with Y38F, Q44R
# CRX [5] = molecular target: CRX (Homo sapiens, UniProt O43186 26-111, E42D)
# HOXA4 [6] = molecular target: HOXA4 (Homo sapiens, UniProt Q00056 201-287, R217L)
# CRX [7] = molecular target: CRX (Homo sapiens, UniProt O43186 26-111, R41L)
# HOXA4 [8] = molecular target: HOXA4 (Homo sapiens, UniProt Q00056 201-287, W262R)
# PRRX1 [9] = molecular target: PRRX1 (Homo sapiens, UniProt P54821 80-166, F113S)
# HOXA4 [10] = molecular target: HOXA4 (Homo sapiens, UniProt Q00056 201-287)
# HOXA4 [11] = molecular target: HOXA4 (Homo sapiens, UniProt Q00056 201-287, W262F)
# PRRX1 [12] = molecular target: PRRX1 (Homo sapiens, UniProt P54821 80-166)
# SIX6 [13] = molecular target: T4, SIX6 (Homo sapiens, UniProt O95475 114-200, L167I)
# T4 sequence: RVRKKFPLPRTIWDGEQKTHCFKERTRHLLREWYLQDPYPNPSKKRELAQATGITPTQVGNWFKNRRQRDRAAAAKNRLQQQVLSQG
# SIX6 [14] = molecular target: T5, SIX6 (Homo sapiens, UniProt O95475 114-200, L143V)
# T5 sequence: T4 sequence with L30V, I54L
# ALX4 [15] = molecular target: ALX4 (Homo sapiens, UniProt Q9H161 200-286)
# PAX4 [16] = molecular target: T6, PAX4 (Homo sapiens, UniProt O43316 9-242, R200K)
# T6 sequence: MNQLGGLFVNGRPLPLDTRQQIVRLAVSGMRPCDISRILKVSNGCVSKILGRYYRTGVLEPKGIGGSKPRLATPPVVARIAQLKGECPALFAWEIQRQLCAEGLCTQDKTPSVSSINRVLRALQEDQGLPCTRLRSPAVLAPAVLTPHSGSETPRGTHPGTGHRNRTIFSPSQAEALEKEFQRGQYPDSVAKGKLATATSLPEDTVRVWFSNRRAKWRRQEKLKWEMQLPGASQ
# SIX6 [17] = molecular target: T7, SIX6 (Homo sapiens, UniProt O95475 114-200, H141N)
# T7 sequence: T4 sequence with H28N, I54L
# SIX6 [18] = molecular target: T8, SIX6 (Homo sapiens, UniProt O95475 114-200, T165P)
# T8 sequence: T4 sequence with T52P, I54L
# PAX4 [19] = molecular target: T9, PAX4 (Homo sapiens, UniProt O43316 9-242)
# T9 sequence: T6 sequence with K192R
# SIX6 [20] = molecular target: T10, SIX6 (Homo sapiens, UniProt O95475 114-200, L167M)
# T10 sequence: T4 sequence with I54M
# SIX6 [21] = molecular target: T11, SIX6 (Homo sapiens, UniProt O95475 114-200, L143M)
# T11 sequence: T4 sequence with L30M, I54L
# SIX6 [22] = molecular target: T12, SIX6 (Homo sapiens, UniProt O95475 114-200, L143I)
# T12 sequence: T4 sequence with L30I, I54L
# ALX4 [23] = molecular target: ALX4 (Homo sapiens, UniProt Q9H161 200-286, Q225E)
# SIX6 [24] = molecular target: T13, SIX6 (Homo sapiens, UniProt O95475 114-200, T165G)
# T13 sequence: T4 sequence with T52G, I54L
# HOXA2 [25] = molecular target: HOXA2 (Homo sapiens, UniProt O43364 129-215, R185T)
# SIX6 [26] = molecular target: T14, SIX6 (Homo sapiens, UniProt O95475 114-200, T139Q)
# T14 sequence: T4 sequence with T26Q, I54L
# ALX3 [27] = molecular target: ALX3 (Homo sapiens, UniProt O95076 139-225, N203Q)
# SIX6 [28] = molecular target: T15, SIX6 (Homo sapiens, UniProt O95475 114-200, T165A)
# T15 sequence: T4 sequence with T52A, I54L
# PAX4 [29] = molecular target: T16, PAX4 (Homo sapiens, UniProt O43316 9-242, R200Q)
# T16 sequence: T6 sequence with K192Q
# HOXA2 [30] = molecular target: HOXA2 (Homo sapiens, UniProt O43364 129-215, R185K)
# PAX4 [31] = molecular target: T17, PAX4 (Homo sapiens, UniProt O43316 9-242, F177V)
# T17 sequence: T6 sequence with F169V, K192R
# SIX6 [32] = molecular target: T18, SIX6 (Homo sapiens, UniProt O95475 114-200, L167V)
# T18 sequence: T4 sequence with I54V
# ALX3 [33] = molecular target: ALX3 (Homo sapiens, UniProt O95076 139-225)
# PAX4 [34] = molecular target: T19, PAX4 (Homo sapiens, UniProt O43316 9-242, F177Y)
# T19 sequence: T6 sequence with F169Y, K192R
# SIX6 [35] = molecular target: T20, SIX6 (Homo sapiens, UniProt O95475 114-200)
# T20 sequence: T4 sequence with I54L
# ALX3 [36] = molecular target: ALX3 (Homo sapiens, UniProt O95076 139-225, L168Q)
# SIX6 [37] = molecular target: T21, SIX6 (Homo sapiens, UniProt O95475 114-200, T165I)
# T21 sequence: T4 sequence with T52I, I54L
# ALX3 [38] = molecular target: ALX3 (Homo sapiens, UniProt O95076 139-225, L168V)
# PAX4 [39] = molecular target: T22, PAX4 (Homo sapiens, UniProt O43316 9-242, R227W)
# T22 sequence: T6 sequence with K192R, R219W
# HOXA2 [40] = molecular target: HOXA2 (Homo sapiens, UniProt O43364 129-215, Y150S)
# ALX3 [41] = molecular target: ALX3 (Homo sapiens, UniProt O95076 139-225, N203S)
# HOXA2 [42] = molecular target: HOXA2 (Homo sapiens, UniProt O43364 129-215)
# HOXA2 (Homo sapiens, UniProt O43364 129-215), sequence (O43364 129-215): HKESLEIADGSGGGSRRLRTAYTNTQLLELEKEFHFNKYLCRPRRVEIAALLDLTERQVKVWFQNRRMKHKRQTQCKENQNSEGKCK
# CRX (Homo sapiens, UniProt O43186 26-111), sequence (O43186 26-111): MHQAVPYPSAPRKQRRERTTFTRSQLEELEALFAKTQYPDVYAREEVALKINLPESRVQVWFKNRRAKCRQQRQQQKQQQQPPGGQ
# CRX (Homo sapiens, UniProt O43186 26-111, E42D), sequence (O43186 26-111 E42D): as the sequence (O43186 26-111) above, with E17D counted along it
# CRX (Homo sapiens, UniProt O43186 26-111, R41L), sequence (O43186 26-111 R41L): as the sequence (O43186 26-111) above, with R16L counted along it
# HOXA4 (Homo sapiens, UniProt Q00056 201-287, R217L), sequence (Q00056 201-287 R217L): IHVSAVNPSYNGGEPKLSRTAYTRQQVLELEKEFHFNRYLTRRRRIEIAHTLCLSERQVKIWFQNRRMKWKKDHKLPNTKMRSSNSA
# PRRX1 (Homo sapiens, UniProt P54821 80-166), sequence (P54821 80-166): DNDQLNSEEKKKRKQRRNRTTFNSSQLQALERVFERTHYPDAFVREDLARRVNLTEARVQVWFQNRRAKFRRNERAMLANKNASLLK
# ALX3 (Homo sapiens, UniProt O95076 139-225, L168Q), sequence (O95076 139-225 L168Q): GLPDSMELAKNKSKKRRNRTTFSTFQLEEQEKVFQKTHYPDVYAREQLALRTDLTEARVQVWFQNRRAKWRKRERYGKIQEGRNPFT
# HOXA2 (Homo sapiens, UniProt O43364 129-215, R185K), sequence (O43364 129-215 R185K): as the sequence (O43364 129-215) above, with R57K counted along it
# HOXA2 (Homo sapiens, UniProt O43364 129-215, Y150S), sequence (O43364 129-215 Y150S): as the sequence (O43364 129-215) above, with Y22S counted along it
# ALX3 (Homo sapiens, UniProt O95076 139-225, N203S), sequence (O95076 139-225 N203S): as the sequence (O95076 139-225 L168Q) above, with Q30L, N65S counted along it
# HOXA2 (Homo sapiens, UniProt O43364 129-215, R185T), sequence (O43364 129-215 R185T): as the sequence (O43364 129-215) above, with R57T counted along it
# ALX3 (Homo sapiens, UniProt O95076 139-225), sequence (O95076 139-225): as the sequence (O95076 139-225 L168Q) above, with Q30L counted along it
# ALX3 (Homo sapiens, UniProt O95076 139-225, N203Q), sequence (O95076 139-225 N203Q): as the sequence (O95076 139-225 L168Q) above, with Q30L, N65Q counted along it
# HOXA4 (Homo sapiens, UniProt Q00056 201-287, W262R), sequence (Q00056 201-287 W262R): as the sequence (Q00056 201-287 R217L) above, with L17R, W62R counted along it
# PRRX1 (Homo sapiens, UniProt P54821 80-166, F113S), sequence (P54821 80-166 F113S): as the sequence (P54821 80-166) above, with F34S counted along it
# HOXA4 (Homo sapiens, UniProt Q00056 201-287), sequence (Q00056 201-287): as the sequence (Q00056 201-287 R217L) above, with L17R counted along it
# ALX4 (Homo sapiens, UniProt Q9H161 200-286), sequence (Q9H161 200-286): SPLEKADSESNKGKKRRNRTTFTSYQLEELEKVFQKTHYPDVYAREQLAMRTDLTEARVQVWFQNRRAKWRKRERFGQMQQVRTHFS
# ALX4 (Homo sapiens, UniProt Q9H161 200-286, Q225E), sequence (Q9H161 200-286 Q225E): as the sequence (Q9H161 200-286) above, with Q26E counted along it
# HOXA4 (Homo sapiens, UniProt Q00056 201-287, W262F), sequence (Q00056 201-287 W262F): as the sequence (Q00056 201-287 R217L) above, with L17R, W62F counted along it
# ALX3 (Homo sapiens, UniProt O95076 139-225, L168V), sequence (O95076 139-225 L168V): as the sequence (O95076 139-225 L168Q) above, with Q30V counted along it
sequence,measurement,setting,value
GATTAATA,binding signal,CRX [1],"12.7 upbm affinity estimate (log intensity, higher = more binding, comparable within an allelic series)"
same,binding signal,VENTX [2],"11.2 upbm affinity estimate (log intensity, higher = more binding, comparable within an allelic series)"
same,binding signal,VENTX [3],"11.8 upbm affinity estimate (log intensity, higher = more binding, comparable within an allelic series)"
same,binding signal,VENTX [4],"11 upbm affinity estimate (log intensity, higher = more binding, comparable within an allelic series)"
same,binding signal,CRX [5],"12.7 upbm affinity estimate (log intensity, higher = more binding, comparable within an allelic series)"
ACTAATCG,binding signal,CRX [1],"12.1 upbm affinity estimate (log intensity, higher = more binding, comparable within an allelic series)"
same,binding signal,VENTX [2],"11.6 upbm affinity estimate (log intensity, higher = more binding, comparable within an allelic series)"
same,binding signal,VENTX [3],"12.6 upbm affinity estimate (log intensity, higher = more binding, comparable within an allelic series)"
same,binding signal,VENTX [4],"11.5 upbm affinity estimate (log intensity, higher = more binding, comparable within an allelic series)"
same,binding signal,HOXA4 [6],"11.2 upbm affinity estimate (log intensity, higher = more binding, comparable within an allelic series)"
same,binding signal,CRX [5],"11.9 upbm affinity estimate (log intensity, higher = more binding, comparable within an allelic series)"
same,binding signal,CRX [7],"11.3 upbm affinity estimate (log intensity, higher = more binding, comparable within an allelic series)"
CCCGTCCC,binding signal,CRX [1],"8.36 upbm affinity estimate (log intensity, higher = more binding, comparable within an allelic series)"
same,binding signal,HOXA4 [8],"9.79 upbm affinity estimate (log intensity, higher = more binding, comparable within an allelic series)"
same,binding signal,PRRX1 [9],"9.36 upbm affinity estimate (log intensity, higher = more binding, comparable within an allelic series)"
same,binding signal,HOXA4 [6],"9.77 upbm affinity estimate (log intensity, higher = more binding, comparable within an allelic series)"
same,binding signal,CRX [5],"8.37 upbm affinity estimate (log intensity, higher = more binding, comparable within an allelic series)"
same,binding signal,HOXA4 [10],"9.89 upbm affinity estimate (log intensity, higher = more binding, comparable within an allelic series)"
same,binding signal,CRX [7],"8.4 upbm affinity estimate (log intensity, higher = more binding, comparable within an allelic series)"
same,binding signal,HOXA4 [11],"9.95 upbm affinity estimate (log intensity, higher = more binding, comparable within an allelic series)"
same,binding signal,PRRX1 [12],"9.4 upbm affinity estimate (log intensity, higher = more binding, comparable within an allelic series)"
GCAGCTGC,binding signal,CRX [1],"8.45 upbm affinity estimate (log intensity, higher = more binding, comparable within an allelic series)"
same,binding signal,SIX6 [13],"9.09 upbm affinity estimate (log intensity, higher = more binding, comparable within an allelic series)"
same,binding signal,SIX6 [14],"9.05 upbm affinity estimate (log intensity, higher = more binding, comparable within an allelic series)"
same,binding signal,ALX4 [15],"7.95 upbm affinity estimate (log intensity, higher = more binding, comparable within an allelic series)"
same,binding signal,PAX4 [16],"8.99 upbm affinity estimate (log intensity, higher = more binding, comparable within an allelic series)"
same,binding signal,SIX6 [17],"9.04 upbm affinity estimate (log intensity, higher = more binding, comparable within an allelic series)"
same,binding signal,SIX6 [18],"9.02 upbm affinity estimate (log intensity, higher = more binding, comparable within an allelic series)"
same,binding signal,PAX4 [19],"9.1 upbm affinity estimate (log intensity, higher = more binding, comparable within an allelic series)"
same,binding signal,SIX6 [20],"9.06 upbm affinity estimate (log intensity, higher = more binding, comparable within an allelic series)"
same,binding signal,SIX6 [21],"9.14 upbm affinity estimate (log intensity, higher = more binding, comparable within an allelic series)"
same,binding signal,SIX6 [22],"9.05 upbm affinity estimate (log intensity, higher = more binding, comparable within an allelic series)"
same,binding signal,ALX4 [23],"8.23 upbm affinity estimate (log intensity, higher = more binding, comparable within an allelic series)"
same,binding signal,SIX6 [24],"9.04 upbm affinity estimate (log intensity, higher = more binding, comparable within an allelic series)"
same,binding signal,HOXA2 [25],"7.31 upbm affinity estimate (log intensity, higher = more binding, comparable within an allelic series)"
same,binding signal,SIX6 [26],"9.1 upbm affinity estimate (log intensity, higher = more binding, comparable within an allelic series)"
same,binding signal,CRX [5],"8.55 upbm affinity estimate (log intensity, higher = more binding, comparable within an allelic series)"
same,binding signal,ALX3 [27],"7.82 upbm affinity estimate (log intensity, higher = more binding, comparable within an allelic series)"
same,binding signal,SIX6 [28],"9.05 upbm affinity estimate (log intensity, higher = more binding, comparable within an allelic series)"
same,binding signal,PAX4 [29],"9.09 upbm affinity estimate (log intensity, higher = more binding, comparable within an allelic series)"
same,binding signal,HOXA2 [30],"10.3 upbm affinity estimate (log intensity, higher = more binding, comparable within an allelic series)"
same,binding signal,PAX4 [31],"9.27 upbm affinity estimate (log intensity, higher = more binding, comparable within an allelic series)"
same,binding signal,SIX6 [32],"9.06 upbm affinity estimate (log intensity, higher = more binding, comparable within an allelic series)"
same,binding signal,ALX3 [33],"7.63 upbm affinity estimate (log intensity, higher = more binding, comparable within an allelic series)"
same,binding signal,PAX4 [34],"9.13 upbm affinity estimate (log intensity, higher = more binding, comparable within an allelic series)"
same,binding signal,SIX6 [35],"9.1 upbm affinity estimate (log intensity, higher = more binding, comparable within an allelic series)"
same,binding signal,ALX3 [36],"7.75 upbm affinity estimate (log intensity, higher = more binding, comparable within an allelic series)"
same,binding signal,SIX6 [37],"9.05 upbm affinity estimate (log intensity, higher = more binding, comparable within an allelic series)"
same,binding signal,ALX3 [38],"7.78 upbm affinity estimate (log intensity, higher = more binding, comparable within an allelic series)"
same,binding signal,PAX4 [39],"9.34 upbm affinity estimate (log intensity, higher = more binding, comparable within an allelic series)"
same,binding signal,HOXA2 [40],"10.3 upbm affinity estimate (log intensity, higher = more binding, comparable within an allelic series)"
same,binding signal,CRX [7],"8.5 upbm affinity estimate (log intensity, higher = more binding, comparable within an allelic series)"
same,binding signal,ALX3 [41],"7.82 upbm affinity estimate (log intensity, higher = more binding, comparable within an allelic series)"
same,binding signal,HOXA2 [42],"7.36 upbm affinity estimate (log intensity, higher = more binding, comparable within an allelic series)"
